Measurements as given in PMC7862700, “An all-to-all approach to the identification of sequence-specific readers for epigenetic DNA modifications on cytosine”.

How the values were obtained:
Test in all cases: DAPPL (digital affinity profiling via proximity ligation, sequencing); 10 mM Tris-HCl pH 7.5, 50 mM NaCl, 1 mM DTT, 4% glycerol, room temperature, 30 min; GST-TFs on glutathione beads, 16-mer random dsDNA library, 0.1% formaldehyde crosslink after washing; high values mean tight binding
[1] = biological target: T1, FLI1 (Homo sapiens, UniProt Q01543 1-452); conditions: protein: recombinant; tags: N-terminal GST; dsDNA, one strand shown
T1 sequence: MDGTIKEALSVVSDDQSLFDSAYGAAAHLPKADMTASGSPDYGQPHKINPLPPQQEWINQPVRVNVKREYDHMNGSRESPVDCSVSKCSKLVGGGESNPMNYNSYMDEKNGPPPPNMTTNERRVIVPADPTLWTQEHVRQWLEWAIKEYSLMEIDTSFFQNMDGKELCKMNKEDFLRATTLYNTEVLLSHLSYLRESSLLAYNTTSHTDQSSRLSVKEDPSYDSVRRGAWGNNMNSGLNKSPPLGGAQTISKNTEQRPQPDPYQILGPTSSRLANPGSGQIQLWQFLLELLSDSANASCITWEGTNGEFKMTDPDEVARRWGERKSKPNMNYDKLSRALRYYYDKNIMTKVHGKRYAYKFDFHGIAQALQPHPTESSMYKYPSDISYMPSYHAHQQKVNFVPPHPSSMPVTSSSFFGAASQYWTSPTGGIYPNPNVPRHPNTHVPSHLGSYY
Procedure, shortened: (§1)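 Human transcription factors fused to GST were expressed in yeast, captured on glutathione beads, given DNA barcodes and pooled with a GST-only negative control. Pools were incubated with 200 nmole of a 16-mer random double-stranded DNA library in Tris/NaCl/DTT/glycerol buffer at room temperature for 30 min. They were then washed, crosslinked with 0.1% formaldehyde, proximity-ligated (BsaI/T4 ligase, 1 h, 37 °C), PCR-amplified and sequenced on an Illumina NextSeq500. Binding signal is each 6-mer's read frequency for a factor divided by its frequency for the GST control.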

[2] = biological target: T2, ELK1 (Homo sapiens, UniProt P19419 1-428); conditions: protein: recombinant; tags: N-terminal GST; dsDNA, one strand shown
T2 sequence: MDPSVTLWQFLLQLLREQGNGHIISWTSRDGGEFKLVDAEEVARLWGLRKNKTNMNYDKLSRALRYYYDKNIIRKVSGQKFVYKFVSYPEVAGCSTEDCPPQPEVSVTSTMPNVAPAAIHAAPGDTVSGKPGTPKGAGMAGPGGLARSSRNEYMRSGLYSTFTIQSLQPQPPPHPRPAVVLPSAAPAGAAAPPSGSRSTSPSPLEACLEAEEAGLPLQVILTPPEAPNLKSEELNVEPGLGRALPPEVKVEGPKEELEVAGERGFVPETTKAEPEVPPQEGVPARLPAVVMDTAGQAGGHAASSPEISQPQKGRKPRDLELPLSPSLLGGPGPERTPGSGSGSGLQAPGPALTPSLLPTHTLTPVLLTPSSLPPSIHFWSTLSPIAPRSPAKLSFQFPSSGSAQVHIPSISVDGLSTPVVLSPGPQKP
Procedure, shortened: as §1

[3] = biological target: T3, GABPA (Homo sapiens, UniProt Q06546 1-454); conditions: protein: recombinant; tags: N-terminal GST; dsDNA, one strand shown
T3 sequence: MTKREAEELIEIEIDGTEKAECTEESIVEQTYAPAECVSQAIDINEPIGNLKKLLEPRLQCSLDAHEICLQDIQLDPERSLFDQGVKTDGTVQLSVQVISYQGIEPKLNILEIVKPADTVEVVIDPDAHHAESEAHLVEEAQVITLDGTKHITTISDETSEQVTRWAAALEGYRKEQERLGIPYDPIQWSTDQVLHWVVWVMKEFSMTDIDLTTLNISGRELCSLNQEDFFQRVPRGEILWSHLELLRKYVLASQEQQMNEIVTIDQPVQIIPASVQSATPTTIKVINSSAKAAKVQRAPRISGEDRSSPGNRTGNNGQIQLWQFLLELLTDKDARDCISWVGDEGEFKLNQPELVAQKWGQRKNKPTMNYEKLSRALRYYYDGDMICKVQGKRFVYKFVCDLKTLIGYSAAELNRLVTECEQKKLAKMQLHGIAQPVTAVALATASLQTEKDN
Procedure, shortened: as §1

[4] = biological target: T4, ERG (Homo sapiens, UniProt P11308 1-479); conditions: protein: recombinant; tags: N-terminal GST; dsDNA, one strand shown
T4 sequence: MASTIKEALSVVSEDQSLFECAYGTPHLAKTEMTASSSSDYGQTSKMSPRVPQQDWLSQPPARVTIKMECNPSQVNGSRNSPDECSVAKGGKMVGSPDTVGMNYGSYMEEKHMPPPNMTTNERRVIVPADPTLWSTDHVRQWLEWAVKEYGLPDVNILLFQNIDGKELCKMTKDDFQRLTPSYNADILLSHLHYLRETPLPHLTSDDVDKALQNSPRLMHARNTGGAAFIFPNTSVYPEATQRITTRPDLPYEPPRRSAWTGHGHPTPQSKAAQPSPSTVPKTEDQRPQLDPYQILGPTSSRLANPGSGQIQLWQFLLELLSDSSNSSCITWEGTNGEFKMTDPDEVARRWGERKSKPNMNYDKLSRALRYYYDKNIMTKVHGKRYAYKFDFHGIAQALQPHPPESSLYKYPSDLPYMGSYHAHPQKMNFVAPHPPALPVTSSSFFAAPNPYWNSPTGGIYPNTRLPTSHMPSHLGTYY
Procedure, shortened: as §1

[5] = biological target: ELF1 (Homo sapiens, UniProt P32519 1-619); conditions: protein: recombinant; tags: N-terminal GST; dsDNA, one strand shown
Chain of ELF1 (P32519 whole entry): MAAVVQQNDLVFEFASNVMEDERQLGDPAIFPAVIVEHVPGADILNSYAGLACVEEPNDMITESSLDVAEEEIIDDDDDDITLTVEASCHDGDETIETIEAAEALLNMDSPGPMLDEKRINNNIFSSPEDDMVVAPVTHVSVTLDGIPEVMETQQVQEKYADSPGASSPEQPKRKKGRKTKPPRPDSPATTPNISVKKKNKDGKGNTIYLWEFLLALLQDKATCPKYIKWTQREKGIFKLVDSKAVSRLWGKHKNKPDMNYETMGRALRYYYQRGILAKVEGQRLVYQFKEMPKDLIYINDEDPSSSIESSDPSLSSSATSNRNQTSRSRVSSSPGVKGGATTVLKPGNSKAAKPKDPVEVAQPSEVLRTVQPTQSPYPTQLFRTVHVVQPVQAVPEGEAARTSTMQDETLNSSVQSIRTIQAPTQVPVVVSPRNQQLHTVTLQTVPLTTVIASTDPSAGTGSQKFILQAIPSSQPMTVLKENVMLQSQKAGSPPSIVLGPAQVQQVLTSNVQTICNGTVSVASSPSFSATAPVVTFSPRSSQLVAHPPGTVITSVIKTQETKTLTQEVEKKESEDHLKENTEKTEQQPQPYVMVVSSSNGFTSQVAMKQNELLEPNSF
Procedure, shortened: as §1

[6] = biological target: T5, EHF (Homo sapiens, UniProt Q9NZC4 1-300); conditions: protein: recombinant; tags: N-terminal GST; dsDNA, one strand shown
T5 sequence: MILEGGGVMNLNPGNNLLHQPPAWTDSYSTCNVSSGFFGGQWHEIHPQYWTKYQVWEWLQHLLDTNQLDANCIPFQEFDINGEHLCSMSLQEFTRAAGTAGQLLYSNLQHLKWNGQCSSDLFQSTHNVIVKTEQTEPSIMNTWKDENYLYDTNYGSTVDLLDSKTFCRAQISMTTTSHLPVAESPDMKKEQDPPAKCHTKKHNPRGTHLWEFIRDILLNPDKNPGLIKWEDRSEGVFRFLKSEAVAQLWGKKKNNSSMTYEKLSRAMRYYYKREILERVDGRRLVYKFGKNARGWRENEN
Procedure, shortened: as §1

[7] = biological target: SPI1 (Homo sapiens, UniProt P17947 1-270); conditions: protein: recombinant; tags: N-terminal GST; dsDNA, one strand shown
Procedure, shortened: as §1

[8] = biological target: SPIB (Homo sapiens, UniProt Q01892 1-262); conditions: protein: recombinant; tags: N-terminal GST; dsDNA, one strand shown
Chain of SPIB (Q01892 whole entry): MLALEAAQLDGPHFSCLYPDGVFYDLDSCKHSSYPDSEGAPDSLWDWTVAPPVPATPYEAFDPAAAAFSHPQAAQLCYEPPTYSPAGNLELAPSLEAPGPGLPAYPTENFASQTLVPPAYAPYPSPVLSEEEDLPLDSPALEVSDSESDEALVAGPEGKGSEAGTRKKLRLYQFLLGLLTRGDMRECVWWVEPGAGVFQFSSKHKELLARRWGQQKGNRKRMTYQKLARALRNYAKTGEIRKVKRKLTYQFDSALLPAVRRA
Procedure, shortened: as §1

[9] = biological target: T6, ELK3 (Homo sapiens, UniProt P41970 1-407); conditions: protein: recombinant; tags: N-terminal GST; dsDNA, one strand shown
T6 sequence: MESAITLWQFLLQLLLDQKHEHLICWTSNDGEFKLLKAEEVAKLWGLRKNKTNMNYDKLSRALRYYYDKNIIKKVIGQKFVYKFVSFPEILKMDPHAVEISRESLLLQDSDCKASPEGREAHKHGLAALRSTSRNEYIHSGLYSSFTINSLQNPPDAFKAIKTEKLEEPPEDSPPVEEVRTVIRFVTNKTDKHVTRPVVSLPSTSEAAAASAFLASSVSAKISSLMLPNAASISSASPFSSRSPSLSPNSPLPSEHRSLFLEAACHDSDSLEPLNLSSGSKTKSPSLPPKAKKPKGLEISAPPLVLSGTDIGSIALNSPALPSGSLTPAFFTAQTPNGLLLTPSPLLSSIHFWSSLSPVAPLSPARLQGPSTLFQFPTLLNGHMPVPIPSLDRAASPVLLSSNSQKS
Procedure, shortened: as §1

[10] = biological target: T7, FEV (Homo sapiens, UniProt Q99581 1-238); conditions: protein: recombinant; tags: N-terminal GST; dsDNA, one strand shown
T7 sequence: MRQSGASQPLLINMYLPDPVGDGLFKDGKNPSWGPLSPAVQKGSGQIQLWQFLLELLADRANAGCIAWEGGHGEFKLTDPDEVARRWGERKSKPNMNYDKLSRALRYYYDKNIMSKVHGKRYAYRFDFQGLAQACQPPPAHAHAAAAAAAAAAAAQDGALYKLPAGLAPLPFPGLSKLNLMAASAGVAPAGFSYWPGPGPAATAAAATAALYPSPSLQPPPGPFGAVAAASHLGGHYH
Procedure, shortened: as §1

[11] = biological target: ETV5 (Homo sapiens, UniProt P41161 1-510); conditions: protein: recombinant; tags: N-terminal GST; dsDNA, one strand shown
Chain of ETV5 (P41161 whole entry): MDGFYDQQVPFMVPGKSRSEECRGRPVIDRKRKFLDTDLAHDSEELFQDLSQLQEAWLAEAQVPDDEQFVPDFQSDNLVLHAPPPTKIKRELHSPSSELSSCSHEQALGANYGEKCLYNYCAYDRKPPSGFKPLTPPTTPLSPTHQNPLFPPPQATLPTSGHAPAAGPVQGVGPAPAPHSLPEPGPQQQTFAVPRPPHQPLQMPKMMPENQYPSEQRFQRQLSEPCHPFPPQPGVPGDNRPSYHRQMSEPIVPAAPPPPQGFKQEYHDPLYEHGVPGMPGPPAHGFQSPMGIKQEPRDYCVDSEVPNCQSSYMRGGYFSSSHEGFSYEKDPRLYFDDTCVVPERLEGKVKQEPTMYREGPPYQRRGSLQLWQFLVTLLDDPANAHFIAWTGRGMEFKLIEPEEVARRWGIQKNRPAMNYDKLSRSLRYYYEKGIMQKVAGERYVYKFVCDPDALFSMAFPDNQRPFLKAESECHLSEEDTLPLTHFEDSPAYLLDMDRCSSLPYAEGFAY
Procedure, shortened: as §1

[12] = biological target: HSF1 (Homo sapiens, UniProt Q00613 1-529); conditions: protein: recombinant; tags: N-terminal GST; chain copies: 3; dsDNA, one strand shown
Chain of HSF1 (Q00613 whole entry): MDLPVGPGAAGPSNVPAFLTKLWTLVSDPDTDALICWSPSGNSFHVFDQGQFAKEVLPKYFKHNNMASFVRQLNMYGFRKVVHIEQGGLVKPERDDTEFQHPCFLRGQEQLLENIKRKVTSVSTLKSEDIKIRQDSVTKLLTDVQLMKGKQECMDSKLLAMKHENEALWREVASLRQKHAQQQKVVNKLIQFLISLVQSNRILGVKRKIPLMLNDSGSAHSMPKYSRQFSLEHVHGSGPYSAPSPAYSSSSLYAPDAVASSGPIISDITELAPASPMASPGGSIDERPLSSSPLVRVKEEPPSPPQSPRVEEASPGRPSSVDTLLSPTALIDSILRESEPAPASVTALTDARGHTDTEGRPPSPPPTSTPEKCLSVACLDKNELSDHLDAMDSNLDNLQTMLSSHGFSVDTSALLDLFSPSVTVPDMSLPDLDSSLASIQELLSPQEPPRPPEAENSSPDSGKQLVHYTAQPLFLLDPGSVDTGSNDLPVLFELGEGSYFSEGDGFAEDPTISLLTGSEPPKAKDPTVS
Procedure, shortened: as §1

[13] = biological target: T8, SPIC (Homo sapiens, UniProt Q8N5J4 1-248); conditions: protein: recombinant; tags: N-terminal GST; dsDNA, one strand shown
T8 sequence: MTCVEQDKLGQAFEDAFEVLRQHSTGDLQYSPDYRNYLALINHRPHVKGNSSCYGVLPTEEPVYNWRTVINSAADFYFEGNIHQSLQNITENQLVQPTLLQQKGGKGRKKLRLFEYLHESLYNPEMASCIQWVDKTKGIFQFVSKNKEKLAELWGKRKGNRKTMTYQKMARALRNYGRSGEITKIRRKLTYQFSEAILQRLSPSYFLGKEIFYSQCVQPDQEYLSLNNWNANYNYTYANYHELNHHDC
Procedure, shortened: as §1

[14] = biological target: ELF4 (Homo sapiens, UniProt Q99607 1-663); conditions: protein: recombinant; tags: N-terminal GST; dsDNA, one strand shown
Chain of ELF4 (Q99607 whole entry): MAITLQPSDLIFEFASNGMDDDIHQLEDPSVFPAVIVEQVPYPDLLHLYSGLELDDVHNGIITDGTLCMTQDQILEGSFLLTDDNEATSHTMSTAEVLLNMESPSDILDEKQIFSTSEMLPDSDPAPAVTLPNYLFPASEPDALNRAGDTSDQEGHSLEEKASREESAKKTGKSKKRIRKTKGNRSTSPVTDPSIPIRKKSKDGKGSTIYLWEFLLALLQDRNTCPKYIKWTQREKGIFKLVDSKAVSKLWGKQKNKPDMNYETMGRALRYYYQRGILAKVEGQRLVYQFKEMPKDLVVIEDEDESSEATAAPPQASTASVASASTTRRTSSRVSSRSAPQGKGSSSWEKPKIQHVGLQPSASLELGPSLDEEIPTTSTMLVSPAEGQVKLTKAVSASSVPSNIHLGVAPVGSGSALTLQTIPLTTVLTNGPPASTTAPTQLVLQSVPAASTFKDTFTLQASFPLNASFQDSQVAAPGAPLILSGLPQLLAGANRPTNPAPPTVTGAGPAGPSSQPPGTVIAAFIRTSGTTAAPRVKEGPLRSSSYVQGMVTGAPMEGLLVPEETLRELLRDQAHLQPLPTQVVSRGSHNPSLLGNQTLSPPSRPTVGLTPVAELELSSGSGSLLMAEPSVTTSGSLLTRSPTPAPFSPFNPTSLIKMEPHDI
Procedure, shortened: as §1

[15] = biological target: T9, ELK4 (Homo sapiens, UniProt P28324-2 1-405); conditions: protein: recombinant; tags: N-terminal GST; dsDNA, one strand shown
T9 sequence: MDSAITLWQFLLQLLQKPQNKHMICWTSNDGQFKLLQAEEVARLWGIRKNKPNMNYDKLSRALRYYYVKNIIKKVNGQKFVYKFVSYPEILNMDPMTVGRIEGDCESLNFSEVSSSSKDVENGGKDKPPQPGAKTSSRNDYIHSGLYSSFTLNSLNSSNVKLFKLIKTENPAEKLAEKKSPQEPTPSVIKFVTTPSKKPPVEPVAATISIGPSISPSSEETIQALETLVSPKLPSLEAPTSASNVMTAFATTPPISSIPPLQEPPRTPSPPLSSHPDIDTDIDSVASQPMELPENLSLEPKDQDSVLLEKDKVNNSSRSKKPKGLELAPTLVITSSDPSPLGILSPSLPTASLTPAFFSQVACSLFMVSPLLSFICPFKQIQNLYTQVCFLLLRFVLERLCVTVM
Procedure, shortened: as §1

[16] = biological target: T10, ETV2 (Homo sapiens, UniProt O00321 1-342); conditions: protein: recombinant; tags: N-terminal GST; dsDNA, one strand shown
T10 sequence: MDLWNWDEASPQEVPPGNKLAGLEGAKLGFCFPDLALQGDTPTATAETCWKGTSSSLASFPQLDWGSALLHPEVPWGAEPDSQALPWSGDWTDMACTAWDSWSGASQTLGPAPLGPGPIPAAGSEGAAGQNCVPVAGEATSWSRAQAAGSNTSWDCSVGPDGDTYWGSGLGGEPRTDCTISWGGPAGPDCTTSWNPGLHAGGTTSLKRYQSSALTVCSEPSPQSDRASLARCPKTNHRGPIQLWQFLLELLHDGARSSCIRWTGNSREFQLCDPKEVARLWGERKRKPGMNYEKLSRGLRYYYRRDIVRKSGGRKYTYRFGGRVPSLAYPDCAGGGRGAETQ
Procedure, shortened: as §1

[17] = biological target: T11, ELF3 (Homo sapiens, UniProt P78545 1-371); conditions: protein: recombinant; tags: N-terminal GST; dsDNA, one strand shown
T11 sequence: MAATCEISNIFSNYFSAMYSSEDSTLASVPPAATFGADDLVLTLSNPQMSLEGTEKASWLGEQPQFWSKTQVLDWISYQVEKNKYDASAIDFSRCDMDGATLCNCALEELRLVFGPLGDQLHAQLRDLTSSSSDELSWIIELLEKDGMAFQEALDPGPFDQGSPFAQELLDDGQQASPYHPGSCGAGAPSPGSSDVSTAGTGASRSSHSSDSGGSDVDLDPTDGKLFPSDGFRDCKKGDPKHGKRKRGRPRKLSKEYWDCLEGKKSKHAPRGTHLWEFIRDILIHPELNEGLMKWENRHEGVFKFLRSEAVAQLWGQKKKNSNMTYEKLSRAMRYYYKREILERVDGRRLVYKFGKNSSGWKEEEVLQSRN
Procedure, shortened: as §1

[18] = biological target: CRX (Homo sapiens, UniProt O43186 1-299); conditions: protein: recombinant; tags: N-terminal GST; dsDNA, one strand shown
Chain of CRX (O43186 whole entry): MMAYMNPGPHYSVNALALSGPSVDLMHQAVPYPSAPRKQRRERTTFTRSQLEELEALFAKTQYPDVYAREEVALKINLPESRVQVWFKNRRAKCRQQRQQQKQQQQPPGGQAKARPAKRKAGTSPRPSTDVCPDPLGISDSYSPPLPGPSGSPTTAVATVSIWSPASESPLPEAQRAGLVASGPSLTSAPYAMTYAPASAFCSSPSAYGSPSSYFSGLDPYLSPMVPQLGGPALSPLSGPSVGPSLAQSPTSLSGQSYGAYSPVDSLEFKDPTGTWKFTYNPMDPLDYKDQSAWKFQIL
Procedure, shortened: as §1

[19] = biological target: ETV1 (Homo sapiens, UniProt P50549 1-477); conditions: protein: recombinant; tags: N-terminal GST; dsDNA, one strand shown
Chain of ETV1 (P50549 whole entry): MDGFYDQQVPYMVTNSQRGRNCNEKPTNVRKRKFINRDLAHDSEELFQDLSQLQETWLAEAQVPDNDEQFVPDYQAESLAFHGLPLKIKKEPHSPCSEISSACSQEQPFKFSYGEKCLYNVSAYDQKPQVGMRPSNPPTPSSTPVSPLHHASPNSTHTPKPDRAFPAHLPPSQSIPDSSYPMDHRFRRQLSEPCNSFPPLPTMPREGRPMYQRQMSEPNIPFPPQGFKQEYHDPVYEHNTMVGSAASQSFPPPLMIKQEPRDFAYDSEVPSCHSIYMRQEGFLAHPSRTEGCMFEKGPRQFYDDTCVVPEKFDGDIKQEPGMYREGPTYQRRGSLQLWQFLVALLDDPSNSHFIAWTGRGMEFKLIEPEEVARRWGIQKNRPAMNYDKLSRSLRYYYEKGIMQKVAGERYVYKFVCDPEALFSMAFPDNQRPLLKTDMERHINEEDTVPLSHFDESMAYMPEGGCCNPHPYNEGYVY
Procedure, shortened: as §1

CTAATA
binding signal [1]: 1.21 fold enrichment (6-mer frequency, TF over GST control)
binding signal [2]: 1.15 fold enrichment (6-mer frequency, TF over GST control)
binding signal [3]: 1.13 fold enrichment (6-mer frequency, TF over GST control)
binding signal [4]: 1.17 fold enrichment (6-mer frequency, TF over GST control)
binding signal [5]: 1.19 fold enrichment (6-mer frequency, TF over GST control)
binding signal [6]: 1.25 fold enrichment (6-mer frequency, TF over GST control)
binding signal [7]: 1.24 fold enrichment (6-mer frequency, TF over GST control)
binding signal [8]: 1.17 fold enrichment (6-mer frequency, TF over GST control)
binding signal [9]: 1.06 fold enrichment (6-mer frequency, TF over GST control)
binding signal [10]: 1.16 fold enrichment (6-mer frequency, TF over GST control)
binding signal [11]: 1.21 fold enrichment (6-mer frequency, TF over GST control)
binding signal [12]: 1.55 fold enrichment (6-mer frequency, TF over GST control)
binding signal [13]: 1.29 fold enrichment (6-mer frequency, TF over GST control)
binding signal [14]: 1.18 fold enrichment (6-mer frequency, TF over GST control)
binding signal [15]: 1.1 fold enrichment (6-mer frequency, TF over GST control)
binding signal [16]: 1.24 fold enrichment (6-mer frequency, TF over GST control)
binding signal [17]: 1.16 fold enrichment (6-mer frequency, TF over GST control)
binding signal [18]: 2.09 fold enrichment (6-mer frequency, TF over GST control)
binding signal [19]: 1.22 fold enrichment (6-mer frequency, TF over GST control)
